The values below come from PubChem BioAssay (Tox21).

Results filed as inconclusive are left out. The source made the active and inactive calls. Unless noted, calls follow the shape of the full dose curve.

Assay [1] in a line: Nuclear factor erythroid 2-related factor 2/antioxidant responsive element (Nrf2/ARE) small molecule agonists: qHTS cell viability counter screen in human keratinocytes (AID 1919968; active = well fitted curve in the direction sought with a large enough effect in the repeat runs; an effect the other way counts as inactive or inconclusive; also: nearly all actives have a fitted effect of over 55% in size; also: potency is read from the fitted curve at half-maximal effect). An outline of the steps:
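After a 5 h attachment period, ARE-reporter keratinocytes were dosed with compounds in DMSO and then cultured 23 h at 37 C. Cell viability came from CellTiter-Fluor signal read after a further 1 h.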
(In general: In qHTS, concentration-response curves come from the screen itself.)

Assay [2] can be described thus: Nuclear factor erythroid 2-related factor 2/antioxidant responsive element (Nrf2/ARE) small molecule agonists: luciferase reporter gene qHTS assay in human keratinocytes (AID 1919969). Also: nearly all actives have a fitted effect of over 35% in size. Also: potency is read from the fitted curve at half-maximal effect. A general note: A reporter such as luciferase makes a cellular process visible.
Assay [3] concerns the target Gonadotropin-releasing hormone receptor (Homo sapiens) (UniProt P30968). Nature of the assay: Human gonadotropin-releasing hormone receptor (GnRHR) small molecule agonists, calcium flux assay in GnRHR-HEK293 cells (AID 1920063). Also: nearly all actives have a fitted effect of over 35% in size. An outline of the steps: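 We seeded human GnRHR-expressing HEK293 cells for 18 hours, loaded them with calcium dye for an hour at 37 C, added test compounds, and recorded fluorescence intensity kinetically for three minutes.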
A general note: Calcium flux is commonly read through the fluorescence of an indicator in the cells.

In assay [4] the target is KiSS-1 receptor (Homo sapiens) (UniProt Q969F8). Nature of the assay: Human kisspeptin (KISS1R) small molecule agonists, calcium flux assay in KISS1R-HEK293 cells (AID 1920064; active = well fitted curve in the direction sought with a large enough effect in the repeat runs; an effect the other way counts as inactive or inconclusive). The method in brief: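 Kinetic calcium assay, 1 s sampling over 3 min at Ex/Em 480/540, in HEK293 cells engineered with human KISS1R; compounds delivered in DMSO after 1 h dye loading.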
Assay [5] in a line: G protein-coupled receptor (GPCR) small molecule agonists, calcium flux assay: HEK293 wild type cell line counter screen (AID 1920065). The method in brief:
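Calcium-sensitive dye, loaded 1 h at 37 C into cells cultured 18 h, reports compound-evoked calcium release as fluorescence (Ex/Em 480/540), measured over 3 min. Agonist mode; 15-point titrations, triplicate.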

A short description of assay [6]: p53 small molecule agonists, cell-based qHTS assay with rat liver microsomes: qHTS cell viability counter screen (AID 1963580). Also: nearly all actives have a fitted effect of over 45% in size. An outline of the steps:
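Intracellular ATP, by CellTiter-Glo luminescence, defines viability. HCT-116 p53RE-bla cells, 4,000 per well, were compound-treated in the presence of rat liver microsomes and NADPH for 16 h at 37 C.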

Assay [7] can be described thus: p53 small molecule agonists, cell-based qHTS assay: qHTS cell viability counter screen (AID 1963581). Also: nearly all actives have a fitted effect of over 45% in size. The method in brief: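 Following 5 h attachment, HCT-116 p53RE-bla cells took up compound for 16 h at 37 C; the reporter was read with B/G FRET substrate (2 h RT), and viability then via CellTiter-Glo ATP luminescence.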
Assay [8] is described as follows: p53 small molecule agonists, cell-based qHTS assay (AID 1963582; active = well fitted activation curve with a large enough effect in the signal ratio in the repeat runs, not every such curve was filed as active; the % refers to the signal ratio). The method in brief:
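In this cell-based concentration-response screen, a p53 response element drives beta-lactamase; cells received DMSO-borne compounds after 5 h culture and were incubated a further 16 h before FRET substrate development.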

Assay [9] concerns the target 5-hydroxytryptamine receptor 2A (Homo sapiens) (UniProt P28223). Description: 5-hydroxytryptamine receptor 2A (HTR2A) small molecule antagonists, cell-based qHTS assay (AID 1963586). Also: nearly all actives have a fitted effect of over 45% in size. An outline of the steps: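 Antagonist-mode intracellular calcium assay: DOI (4 nM) added after 5 min compound pre-incubation at room temperature to dye-loaded HTR2A-CHO cells. Fluorescence followed for 3 min, sampled every second.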

Assay [10] shares this target. Description: 5-hydroxytryptamine receptor 2A (HTR2A) small molecule agonists, cell-based qHTS assay (AID 1963587). Also: nearly all actives have a fitted effect of over 30% in size. Also: potency is read from the fitted curve at half-maximal effect. An outline of the steps:
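Kinetic calcium-flux fluorescence (2 min, 1 sec intervals) after compound addition in agonist mode. HTR2A-CHO cells were cultured 18 h, then dye-loaded 1 h at 37 C.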

Assay [11] concerns the target Muscarinic acetylcholine receptor M1 (Homo sapiens) (UniProt P11229). Description: Cholinergic receptor muscarinic 1 (CHRM1) small molecule antagonists, cell-based qHTS assay (AID 1963588). Also: nearly all actives have a fitted effect of over 40% in size. The method in brief:
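CHRM1-CHO calcium-flux assay, antagonist mode. Cells were seeded 18 h, dye-loaded 1 h at 37 C and given compound for 5 min at RT, then acetylcholine was added at 50nM. FDSS fluorescence was read 3 min; 15 concentrations, three runs.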

Assay [12] shares this target. Description: Cholinergic receptor muscarinic 1 (CHRM1) small molecule agonists, cell-based qHTS assay (AID 1963589). Also: nearly all actives have a fitted effect of over 35% in size. An outline of the steps:
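Measures agonist-induced intracellular calcium rise. Stable human CHRM1 CHO line, 1 h dye load at 37 C, compounds from DMSO, kinetic fluorescence read.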

Assay [13] is described as follows: cAMP Responsive Elements (CRE) small molecule agonists, cell-based qHTS assay (AID 1963590). The method in brief: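 A CRE-responsive beta-lactamase reporter in HEK 293T cells was used. Treatment ran 3 h at 37 C; detection used LiveBLAzer B/G FRET substrate for 2 h at room temperature.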
In assay [14] the target is Beta-2 adrenergic receptor (Homo sapiens) (UniProt P07550). Nature of the assay: Adrenergic beta2 receptor (ADRB2) small molecule antagonists, cell-based qHTS assay (AID 1963592). Also: series mostly up to about 92 µM; nearly all actives have a fitted effect of over 50% in size. The method in brief: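 Cells (CHO, stable ADRB2 overexpression) incubated 18-20hr at 37C; compounds added from DMSO; agonist mix (1nM isoproterenol, 100uM IBMX, 25uM Ro-20-1724) added; 0.5hr RT; d2-cAMP and anti-cAMP-cryptate added; 1hr RT; 665/615 nm read.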

In assay [15] the target is D(2) dopamine receptor (Homo sapiens) (UniProt P14416). Nature of the assay: Dopamine D2 receptor (DRD2) small molecule agonists, cell-based qHTS assay (AID 1963594). Also: nearly all actives have a fitted effect of over 35% in size. The method in brief: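 cAMP accumulation in DRD2-HEK293 cells measured by HTRF after 1 h detection; compounds added 10 min before NKH477 (200nM […]) forskolin-analogue stimulation, 30 min at room temperature, with Ro20-1724 present at 0.1 mM final.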

Assay [16] can be described thus: p53 small molecule agonists, cell-based qHTS assay with human liver microsomes: qHTS cell viability counter screen (AID 1963579). Also: nearly all actives have a fitted effect of over 45% in size. The method in brief:
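p53RE-bla cells (4,000/well) were pre-incubated 5 h at 37 C, then given compounds in DMSO plus human liver microsomes (0.5 mg/mL final) and NADPH (0.5 mg/mL final) for 16 h at 37 C. Viability was read by CellTiter-Glo luminescence.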

Assay [17] concerns the target D(2) dopamine receptor (Homo sapiens) (UniProt P14416). Nature of the assay: Dopamine D2 receptor (DRD2) small molecule antagonists, cell-based qHTS assay (AID 1963595; active = well fitted inhibition curve with a large enough effect in the signal ratio in the repeat runs, with a control signal flat; the % refers to the signal ratio). The method in brief: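 Human DRD2 antagonist qHTS measuring cAMP by HTRF. The cells are exposed to compound for 10 min, then to NKH477 (200 nM) and quinpirole (12 nM) for 30 min at RT, with Ro20-1724 (0.1 mM) present throughout.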

A short description of assay [18]: p53 small molecule agonists, cell-based qHTS assay with rat liver microsomes (AID 1963578). The method in brief:
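p53RE-bla cells were exposed to compounds together with rat liver microsomes (0.5 mg/mL final) and NADPH (0.5 mg/mL final) for 16 h at 37 C, then read by LiveBLAzer beta-lactamase fluorescence after 2 h at room temperature.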

Assay [19] is described as follows: cAMP Responsive Elements (CRE) small molecule antagonists, cell-based qHTS assay (AID 1963591; active = well fitted inhibition curve with a large enough effect in the signal ratio in the repeat runs, not every such curve was filed as active; the % refers to the signal ratio). The method in brief:
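HEK293T cells carrying a CRE-driven beta-lactamase reporter receive compound and NKH477 (0.25 uM final) for 3 h. Fluorescence from LiveBLAzer B/G FRET substrate is read after 2 h at room temperature.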

The target in assay [20] is Beta-2 adrenergic receptor (Homo sapiens) (UniProt P07550). Nature of the assay: Adrenergic beta2 receptor (ADRB2) small molecule agonists, cell-based qHTS assay (AID 1963593).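 Also: CHO cells stably overexpressing human ADRB2.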 The method in brief: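 CHO cells stably over-expressing ADRB2 were plated overnight at 37C, then dosed with compounds plus a stimulation mix containing 100uM IBMX and 25uM Ro-20-1724 for 0.5hr at room temperature. cAMP was measured by HTRF competition, 1hr.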

Chain of 5-hydroxytryptamine receptor 2A (Homo sapiens) (P28223 whole entry, looked up): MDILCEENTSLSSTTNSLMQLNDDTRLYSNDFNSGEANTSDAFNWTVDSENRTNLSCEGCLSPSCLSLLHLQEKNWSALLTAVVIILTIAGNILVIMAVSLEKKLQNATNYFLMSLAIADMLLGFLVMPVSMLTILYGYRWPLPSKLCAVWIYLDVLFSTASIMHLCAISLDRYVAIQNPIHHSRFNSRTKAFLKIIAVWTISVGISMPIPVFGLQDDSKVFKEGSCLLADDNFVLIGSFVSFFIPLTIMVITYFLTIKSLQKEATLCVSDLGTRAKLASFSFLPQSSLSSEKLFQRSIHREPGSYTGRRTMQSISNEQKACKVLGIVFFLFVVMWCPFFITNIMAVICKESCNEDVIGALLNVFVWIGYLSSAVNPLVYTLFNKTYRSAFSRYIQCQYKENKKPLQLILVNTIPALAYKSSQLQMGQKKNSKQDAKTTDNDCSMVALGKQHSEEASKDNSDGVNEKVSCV
Chain of Muscarinic acetylcholine receptor M1 (Homo sapiens) (P11229 whole entry, looked up): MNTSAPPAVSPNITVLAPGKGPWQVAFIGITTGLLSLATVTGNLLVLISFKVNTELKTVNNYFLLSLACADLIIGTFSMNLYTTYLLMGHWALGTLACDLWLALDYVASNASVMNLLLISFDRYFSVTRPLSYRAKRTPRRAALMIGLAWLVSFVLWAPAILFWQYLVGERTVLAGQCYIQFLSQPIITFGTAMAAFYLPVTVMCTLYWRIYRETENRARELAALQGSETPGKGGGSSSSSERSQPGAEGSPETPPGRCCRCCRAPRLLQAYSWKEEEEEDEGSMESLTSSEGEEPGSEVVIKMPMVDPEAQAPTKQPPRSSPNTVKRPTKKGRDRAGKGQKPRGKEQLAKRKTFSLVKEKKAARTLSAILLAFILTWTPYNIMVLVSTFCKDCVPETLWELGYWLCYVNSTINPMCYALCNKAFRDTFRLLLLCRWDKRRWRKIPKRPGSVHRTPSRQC
Chain of KiSS-1 receptor (Homo sapiens) (Q969F8 whole entry, looked up): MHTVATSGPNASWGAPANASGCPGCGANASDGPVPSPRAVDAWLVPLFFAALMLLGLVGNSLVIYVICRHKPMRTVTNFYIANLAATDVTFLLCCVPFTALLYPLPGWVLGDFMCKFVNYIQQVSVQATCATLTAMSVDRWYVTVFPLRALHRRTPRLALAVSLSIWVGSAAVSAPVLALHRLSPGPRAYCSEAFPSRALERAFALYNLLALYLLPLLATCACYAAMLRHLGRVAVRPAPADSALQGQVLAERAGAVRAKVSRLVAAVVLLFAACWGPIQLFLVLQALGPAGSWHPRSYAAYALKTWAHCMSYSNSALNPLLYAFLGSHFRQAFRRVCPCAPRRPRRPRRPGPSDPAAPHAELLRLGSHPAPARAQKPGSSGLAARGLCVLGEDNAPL
Chain of Gonadotropin-releasing hormone receptor (Homo sapiens) (P30968 whole entry, looked up): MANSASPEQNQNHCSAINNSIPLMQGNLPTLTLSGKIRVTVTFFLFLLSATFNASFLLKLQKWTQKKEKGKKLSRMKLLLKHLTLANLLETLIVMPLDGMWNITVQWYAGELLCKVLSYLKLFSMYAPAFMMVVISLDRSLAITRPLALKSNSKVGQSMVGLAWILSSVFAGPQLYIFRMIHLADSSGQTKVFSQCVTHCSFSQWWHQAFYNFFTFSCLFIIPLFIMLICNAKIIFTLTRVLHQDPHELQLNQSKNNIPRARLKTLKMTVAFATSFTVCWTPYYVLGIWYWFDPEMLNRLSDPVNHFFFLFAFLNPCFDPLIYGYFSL
Chain of Beta-2 adrenergic receptor (Homo sapiens) (P07550 whole entry, looked up): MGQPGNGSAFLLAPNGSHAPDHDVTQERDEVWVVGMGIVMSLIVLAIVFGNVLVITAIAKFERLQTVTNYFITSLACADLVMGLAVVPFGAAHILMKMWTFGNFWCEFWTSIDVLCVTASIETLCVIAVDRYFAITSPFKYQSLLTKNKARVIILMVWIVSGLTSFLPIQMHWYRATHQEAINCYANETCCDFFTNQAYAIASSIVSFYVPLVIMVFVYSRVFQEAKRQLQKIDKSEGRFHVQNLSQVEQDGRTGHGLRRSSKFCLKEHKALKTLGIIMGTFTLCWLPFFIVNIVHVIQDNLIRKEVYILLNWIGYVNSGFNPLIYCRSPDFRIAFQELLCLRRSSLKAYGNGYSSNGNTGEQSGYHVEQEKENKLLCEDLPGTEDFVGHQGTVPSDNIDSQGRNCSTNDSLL
Chain of D(2) dopamine receptor (Homo sapiens) (P14416 whole entry, looked up): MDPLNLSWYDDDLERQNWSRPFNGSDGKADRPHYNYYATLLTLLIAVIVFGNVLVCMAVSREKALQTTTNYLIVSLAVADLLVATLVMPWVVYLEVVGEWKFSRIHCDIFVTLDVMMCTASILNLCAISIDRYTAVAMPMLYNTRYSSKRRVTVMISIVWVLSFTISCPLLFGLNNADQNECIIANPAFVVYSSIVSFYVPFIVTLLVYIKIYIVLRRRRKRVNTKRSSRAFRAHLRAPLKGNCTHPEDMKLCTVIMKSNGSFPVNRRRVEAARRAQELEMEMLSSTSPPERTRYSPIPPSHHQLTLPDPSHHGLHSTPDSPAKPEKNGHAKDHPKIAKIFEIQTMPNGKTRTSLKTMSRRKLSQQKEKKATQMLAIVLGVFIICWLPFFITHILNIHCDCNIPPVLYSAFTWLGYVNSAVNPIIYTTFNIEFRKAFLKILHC

Consider `O=C(CCCCC(=O)Nc1c(I)cc(I)c(C(=O)O)c1I)Nc1c(I)cc(I)c(C(=O)O)c1I`, for which the Potency result in assay [1], in assay [2], in assay [3], in assay [6], in assay [7] and in assay [8] was “inactive” each time. Further, the Potency result in assay [9], in assay [10], in assay [11], in [12], in assay [13] and in assay [14] was “inactive” throughout. Besides, the Potency result in [15] is “inactive”. The result in assay [4] and in [5] was inactive.
In the case of `O=C1c2ccccc2C(=O)N1CCl`, the Potency result in assay [1], in [2], in assay [3], in assay [16], in assay [7] and in [8] was “inactive” throughout. Further, the Potency entry in [9], in assay [10], in assay [12], in assay [13], in assay [14] and in assay [15] was “inactive” throughout. For the same compound, the Potency result in assay [17] is “inactive”. Further, the result in [4] and in [5] was inactive.
Regarding `O=C(NCCCN1CCOCC1)c1ccc(Cl)cc1`, the Potency result in assay [1], in assay [2], in assay [3], in assay [18], in assay [16] and in assay [6] was “inactive” in each case. Moreover, the Potency result in assay [7], in [8], in [9], in assay [10], in [11] and in assay [12] was “inactive” throughout. The Potency result in assay [13], in assay [19], in [14], in assay [15] and in [17] was “inactive” in each case. In addition, the result in assay [4] and in [5] was inactive.
Take `Oc1ccc(Nc2ccccc2)cc1`: the Potency entry in assay [1], in assay [3], in [8], in [9], in assay [10] and in assay [11] was “inactive” in each case. Also, the Potency entry in [12], in assay [13] and in assay [17] was “inactive” in each case. Also, the Potency in [2] was 61.1 µM (active). The result in assay [4] and in [5] was inactive.
With `CCCCCCCCCCCCCCNCCO`, the Potency was 26.6 µM (active) in [1], 13.3 µM (active) in assay [2] and 23.9 µM (active) in assay [10]. Besides, the Potency entry in [3], in [16], in [6], in assay [8], in assay [11] and in assay [12] was “inactive” each time. For the same compound, the Potency entry in assay [13], in assay [19], in [14], in [20] and in assay [17] was “inactive” each time. Moreover, the result in assay [4] and in [5] was inactive.
As to `CCCCCCCCOc1ccc(C(=O)O)cc1`, the Potency result in assay [1], in assay [3], in assay [16], in [6], in [10] and in assay [11] was “inactive” in each case. For the same compound, the Potency result in assay [19], in assay [14], in [15] and in [17] was “inactive” each time. In assay [2], the Potency is 60.4 µM (active). Further, the result in assay [4] and in assay [5] was inactive.
For the compound `CC(C)OC(=O)C(C(=O)OC(C)C)=C1SC=CS1`, the Potency result in assay [1], in [2], in [3], in assay [6], in assay [7] and in assay [8] was “inactive” each time. For the same compound, the Potency result in assay [10], in assay [11], in [12], in assay [13], in [14] and in assay [20] was “inactive” throughout. Further, the Potency entry in assay [15] and in assay [17] was “inactive” in each case. Moreover, the outcome in assay [4] and in assay [5] was inactive.
On to `O=C(O)c1cc(Cl)cc(Cl)c1O`, for which the Potency entry in assay [1], in assay [2], in assay [3], in assay [16], in assay [8] and in assay [9] was “inactive” each time. For the same compound, the Potency entry in [11], in assay [12], in [19], in [14], in assay [15] and in assay [17] was “inactive” in each case. In addition, the outcome in [4] and in assay [5] was inactive.
